{"source": "PubChem BioAssay (NCATS)", "note": "Records with an inconclusive call do not appear. Activity calls are given as the source filed them. Calls follow the shape of the full dose curve. % is scaled to controls: 0 for no effect and ±100 for the full control effect; potency is read from the fitted curve at half-maximal effect."}
{"assay": "Primary qHTS for inhibitors of MERS-S pseudo-typed particle cell entry (AID 1479149); also: nearly all actives have a fitted effect of over 60% in size", "settings": "MERS-S pseudotyped particle entry, luciferase; series mostly up to 57.1 µM; activity change, negative = inhibition: at the top concentration"}
{"smiles": "COC1=C(OC)C(=O)C(CCCCCCCCCCO)=C(C)C1=O", "activity change, negative = inhibition": "-4.51% (inactive)"}
{"smiles": "Cc1cc(C(C)(C)C)cc(C)c1CC1=NCCN1", "activity change, negative = inhibition": "-3.41% (inactive)"}
{"smiles": "CCOC(CN1CCN(CC(C)C(=O)c2ccccc2)CC1)c1ccccc1", "note": "(stereo not drawn)", "outcome": "inactive [at 26.4 µM]"}
{"smiles": "CCN(CC)CCOC(=O)C(Cc1cccc2ccccc12)CC1CCCO1", "note": "(stereo not drawn)", "activity change, negative = inhibition": "-14.9% (inactive)"}
{"smiles": "CCCC(=O)O[C@]1(C(=O)CC)CC[C@H]2[C@@H]3CCC4=CC(=O)CC[C@]4(C)[C@H]3[C@@H](O)C[C@@]21C", "outcome": "inactive"}
{"smiles": "CN(C)[C@@H](CCOc1cccc2ccccc12)c1ccccc1", "Potency": "20 µM (active)"}
{"smiles": "CC(=O)[C@@]1(O)CC[C@H]2[C@@H]3C[C@H](C)C4=CC(=O)CC[C@]4(C)[C@H]3CC[C@@]21C", "activity change, negative = inhibition": "-13% (inactive)"}
{"smiles": "CN1CCN(c2c(F)cc3c(=O)c(C(=O)O)cn(CCF)c3c2F)CC1", "activity change, negative = inhibition": "0.689% (inactive)"}
{"smiles": "COc1ccnc2c1CCCCC2S(=O)c1nc2ccccc2[nH]1", "note": "(stereo not drawn)", "outcome": "inactive"}
{"smiles": "C[N+]1(C)CCC(=C(c2ccccc2)c2ccccc2)CC1", "activity change, negative = inhibition": "-24.9% (inactive)"}
{"smiles": "COc1ccc(C(Cl)=C(c2ccc(OC)cc2)c2ccc(OC)cc2)cc1", "outcome": "inactive"}
{"smiles": "CC(Oc1c(Cl)cccc1Cl)C1=NCCN1", "note": "(stereo not drawn)", "outcome": "inactive"}
{"smiles": "O=C1O[C@H]([C@@H](O)CO)C(O)=C1O", "activity change, negative = inhibition": "-0.927% (inactive)"}
{"smiles": "N/C(=N\\N=C\\c1ccc(Cl)cc1)N/N=C/c1ccc(Cl)cc1", "activity change, negative = inhibition": "-91.5% (inactive)"}
{"smiles": "CC1=C(C(=O)OC(C)C)C(c2cccc([N+](=O)[O-])c2)C(C(=O)OC2CN(C(c3ccccc3)c3ccccc3)C2)=C(N)N1", "note": "(stereo not drawn)", "activity change, negative = inhibition": "-5.21% (inactive)"}
{"smiles": "CC(C)N=C(N)/N=C(\\N)Nc1ccc(Cl)cc1", "activity change, negative = inhibition": "-19.6% (inactive)"}
{"smiles": "CCOc1ccccc1C(N)=O", "outcome": "inactive"}
{"smiles": "CC(=O)OCC(=O)Nc1cc(C#N)cc(NC(=O)COC(C)=O)c1Cl", "outcome": "inactive"}
